{"source": "PubChem BioAssay AID504326", "about": "(The Scripps Research Institute Molecular Screening Center, 2011)", "note": "Screen size: about 340,000 compounds; about 990 (0.29%) were called active. Only a selection was taken, and actives are over-represented in it overall. Unmarked numbers belong to inactive results. No stated cut-off is given here; in the data, active means activation above about 18%; inactive means the rest."}
{"target": "Mu-type opioid receptor (Homo sapiens) + Delta-type opioid receptor (Homo sapiens) (UniProt P35372+P41143)", "sequence (P35372 whole entry, looked up)": "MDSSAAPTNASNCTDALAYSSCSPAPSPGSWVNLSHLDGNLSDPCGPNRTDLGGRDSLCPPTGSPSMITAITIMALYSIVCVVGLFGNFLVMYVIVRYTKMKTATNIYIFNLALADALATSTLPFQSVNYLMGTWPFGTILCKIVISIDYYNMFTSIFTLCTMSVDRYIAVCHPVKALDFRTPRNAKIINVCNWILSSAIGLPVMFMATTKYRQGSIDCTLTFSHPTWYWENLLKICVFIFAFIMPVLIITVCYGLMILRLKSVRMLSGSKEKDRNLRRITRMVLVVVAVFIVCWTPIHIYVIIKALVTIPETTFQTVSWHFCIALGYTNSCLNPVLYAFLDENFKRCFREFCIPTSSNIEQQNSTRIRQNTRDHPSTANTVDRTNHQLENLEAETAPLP", "sequence (P41143 whole entry, looked up)": "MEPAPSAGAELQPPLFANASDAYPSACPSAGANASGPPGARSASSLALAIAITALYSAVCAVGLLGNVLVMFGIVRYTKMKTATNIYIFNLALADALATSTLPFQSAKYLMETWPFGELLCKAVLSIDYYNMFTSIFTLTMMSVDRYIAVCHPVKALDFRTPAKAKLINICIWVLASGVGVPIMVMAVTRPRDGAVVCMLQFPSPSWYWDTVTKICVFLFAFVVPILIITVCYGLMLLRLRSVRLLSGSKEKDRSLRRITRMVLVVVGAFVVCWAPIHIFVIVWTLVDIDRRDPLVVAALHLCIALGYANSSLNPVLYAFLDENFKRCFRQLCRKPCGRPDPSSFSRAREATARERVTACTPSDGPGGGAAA", "test": "agonists of OPRM1-OPRD1 heterodimerization, primary screen, cell-based, luminescence (AID 504326);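 further: 0% = vehicle-treated cells and 100% = reference agonist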", "conditions": "cells, at 9.3 µM, hits give high values"}
{"smiles": "CC(C)(C)c1nnc2sc(SCC(O)=C(C#N)c3nc4ccccc4[nH]3)nn2c1=O", "activation": "-3.45%"}
{"smiles": "COc1ccc(Cc2nnc(N/N=C/c3ccccc3O)[nH]c2=O)cc1OC", "activation": "-0.28%"}
{"smiles": "CCc1ccc(NC(=O)COC(=O)c2cccs2)cc1", "activation": "0.52%"}
{"smiles": "CC(CNc1ccc([N+](=O)[O-])c2cccnc12)Nc1c([N+](=O)[O-])cc(C(F)(F)F)cc1[N+](=O)[O-]", "note": "(stereo unspecified)", "activation": "0.2%"}
{"smiles": "CCOC(=O)C1=C(O)/C(=C/c2ccc(OCC(=O)Nc3ccc(C)cc3)cc2)N=C1C", "activation": "40.8% (active)"}
{"smiles": "CCOc1ccc(-c2c(C)n([O-])c3c([n+]2=O)CCCC3)cc1", "activation": "-0.63%"}
{"smiles": "Cc1cccc(OCC(=O)Nc2ccccc2F)c1", "activation": "-3.72%"}
{"smiles": "CCn1c(SCC(=O)Nc2ccc(C)cc2)nc2nc3c(cc2c1=O)CCCC3", "activation": "-0.65%"}
{"smiles": "CN(Cc1ccccc1)C(=O)c1ccc(COc2ccccc2)cc1", "activation": "1.93%"}
{"smiles": "COc1cccc(CNc2nc(C(F)(F)F)nc3ccccc23)c1", "activation": "5.18%"}
{"smiles": "Cc1cc(C)cc(C(=O)N(CCc2ccccc2)C2=CC3CCC(C2)N3C)c1", "note": "(stereo unspecified)", "activation": "104% (active)"}
{"smiles": "Clc1ccc(C2[C@H]3CN(CC4CCCCC4)[C@H](c4ccccc4)C34CC2(c2cccnc2)C4)cn1", "note": "(stereo partly specified)", "activation": "-1.67%"}
{"smiles": "Cc1ccc(S(=O)(=O)NC(C(=O)N2CCOCCOCCOCCOCC2)c2ccccc2)cc1", "note": "(stereo unspecified)", "activation": "-1.61%"}
{"smiles": "O=C(/C=C/c1cnc2ccccc2n1)NC1CCCCCC1", "activation": "-1.86%"}
{"smiles": "CCCN1Cc2cccc(C(=O)NCc3ccccc3)c2C1=O", "activation": "-0.19%"}
{"smiles": "CC1CCCN(CCOCCOc2ccccc2-c2ccccc2)C1", "note": "(stereo unspecified)", "activation": "18.4% (active)"}
{"smiles": "CC(C)(C)C(=O)NC(NC(=S)Nc1ccc(S(N)(=O)=O)cc1)C(Cl)(Cl)Cl", "note": "(stereo unspecified)", "activation": "0.71%"}
{"smiles": "COc1ccccc1C(=O)COC(=O)COc1ccc(C#N)cc1", "activation": "-3.44%"}
{"smiles": "CCOC(=O)C1=C(C)c2ccccc2OC1(C)C(=O)OCC", "note": "(stereo unspecified)", "activation": "-0.33%"}
{"smiles": "Cc1ccc2nc(-c3ccncc3)cc(C(=O)Nc3ccncc3)c2c1", "activation": "24% (active)"}
{"smiles": "CC(=O)Nc1ccc(S(=O)(=O)N(C)c2ccc(OCC(=O)OCC(=O)N3CCCCC3)cc2)cc1", "activation": "-0.7%"}
{"smiles": "COc1cc(C(=O)OCC(=O)NC23CC4CC(CC(C4)C2)C3)cc(OC)c1OC", "activation": "-1.44%"}
{"smiles": "CCOC(=O)c1c(NC(=O)CNC2CCCc3ccccc32)sc(C(N)=O)c1C", "note": "(stereo unspecified)", "activation": "9.2%"}
{"smiles": "CCOc1ccc(Br)cc1S(=O)(=O)Nc1ccc(C(=O)OC(C)C(=O)N(C)c2ccccc2)cc1", "note": "(stereo unspecified)", "activation": "2.35%"}
{"smiles": "COCCCNC(=O)Cn1cc(/C=C(\\C#N)C(=O)N2CCN(c3ccccc3)CC2)c2ccccc21", "activation": "-0.49%"}
{"smiles": "CCC(C(=O)OCC(=O)Nc1ccccc1-c1ccccc1)c1ccccc1", "note": "(stereo unspecified)", "activation": "12.4%"}
{"smiles": "CN1CCN(c2ccc([N+](=O)[O-])c(Sc3nc4ccccc4[nH]3)c2)CC1", "activation": "55.9% (active)"}
{"smiles": "Cc1cc(C)c2c(=O)[nH]c(SCC(=O)Nc3ccc(Br)cc3)nc2n1", "activation": "2.08%"}
{"smiles": "C=CCN(C(=O)c1cc(C)cc(C)c1)C1(C(=O)Nc2ccccc2)CCN(C(C)C)CC1", "activation": "0.59%"}
{"smiles": "COc1ccc(/C=C2/S/C(=N/N=C3\\CC4CCC3(C)C4(C)C)NC2=O)cc1", "note": "(stereo unspecified)", "activation": "0.11%"}
{"smiles": "O=C(CC(=O)N/N=C\\c1cccc(Cl)c1Cl)NCc1ccccc1", "activation": "1.01%"}
{"smiles": "CC(C)N(Cc1nnc(-c2ccccc2Br)o1)C(=O)c1cc(Cl)nc2ccccc12", "activation": "-1.2%"}
{"smiles": "CC(OC(=O)/C=C/c1ccccc1)C(=O)NC1CCCCC1C", "note": "(stereo unspecified)", "activation": "-0.81%"}
{"smiles": "CCOc1cc(S(=O)(=O)NC2CC(C)(C)NC(C)(C)C2)ccc1F", "activation": "-2.58%"}
{"smiles": "N#CC(C(=O)c1ccc(S(=O)(=O)N2CCCCCC2)cc1)c1nc2ccccc2[nH]1", "note": "(stereo unspecified)", "activation": "24.1% (active)"}
{"smiles": "O=C(NCc1ccccn1)c1cnc2sccn2c1=O", "activation": "-2.49%"}
{"smiles": "COCCN(CCOC)S(=O)(=O)c1ccc(/C(O)=C(\\C#N)c2nc3ccccc3[nH]2)cc1", "activation": "-0.63%"}
{"smiles": "Cc1ccc(C(=O)NCC(c2cccs2)N(C)C)cc1S(=O)(=O)N1CCOCC1", "note": "(stereo unspecified)", "activation": "7.26%"}
{"smiles": "CC(NC(=O)C(C)(C)C)C(c1cccs1)N1CCN(Cc2ccccc2)CC1", "note": "(stereo unspecified)", "activation": "-1.34%"}
{"smiles": "COc1ccc(NC(=O)CN2C(=O)COc3ccc(S(=O)(=O)N4CCOCC4)cc32)c(OC)c1", "activation": "-1.21%"}
{"smiles": "C=CCOc1ccc(/C=C/C(=O)OC(C)C(=O)Nc2ccc(NC(C)=O)cc2)cc1", "note": "(stereo unspecified)", "activation": "-0.11%"}
{"smiles": "COc1ccccc1C(CNC(=O)c1ccc(C)c(S(=O)(=O)N2CCCCC2)c1)N(C)C", "note": "(stereo unspecified)", "activation": "33.2% (active)"}
{"smiles": "CC(C)NS(=O)(=O)c1ccc(NC(=O)C2CCCCC2)cc1", "activation": "-1.18%"}
{"smiles": "O=C(NC1=CC(=O)c2ccccc2C1=O)c1ccccc1", "activation": "20% (active)"}
{"smiles": "OCC1(Cc2ccccc2)CCN(Cc2cc3ccccc3o2)CC1", "activation": "0.65%"}
{"smiles": "Clc1ccc(-c2cc(-c3ccccn3)on2)c(Cl)c1", "activation": "-0.72%"}
{"smiles": "COc1ccc(C2Nc3ccccc3C(=O)N2c2ccc(F)cc2)cc1Cn1nnc2ccccc21", "note": "(stereo unspecified)", "activation": "29.4% (active)"}
{"smiles": "COc1ccc(CCNC(=O)CN(c2ccccc2)S(C)(=O)=O)cc1OC", "activation": "0.27%"}
{"smiles": "CC1CN(CCCOc2ccccc2-c2ccccc2)CC(C)O1", "note": "(stereo unspecified)", "activation": "4.64%"}
{"smiles": "CNC(=O)NC(=O)C(C)N1CCN(C/C=C/c2ccccc2)CC1", "note": "(stereo unspecified)", "activation": "0.24%"}
{"smiles": "COc1ccc(CCNC(=O)C(Sc2ccccn2)c2ccccc2)cc1OC", "note": "(stereo unspecified)", "activation": "-2.64%"}
{"smiles": "Cc1ccc(C)c(N(CC(=O)NCc2ccco2)C(=O)CCC(=O)Nc2ccccn2)c1", "activation": "-3.72%"}
{"smiles": "CCNS(=O)(=O)c1ccc(NC(=O)Nc2cccc(OC)c2)cc1", "activation": "62.3% (active)"}
{"smiles": "COC(=O)C1=NNC2(c3ccc(C)cc3)C(=O)N(c3cccc(C)c3C)C(=O)C12", "note": "(stereo unspecified)", "activation": "-4.85%"}
{"smiles": "CN1C(CC(=O)Nc2ccc(Br)cc2)c2ccccc2CC1(C)C", "note": "(stereo unspecified)", "activation": "77.8% (active)"}
{"smiles": "CC(Sc1nnc(CNC(=O)c2ccccc2F)n1C)C(=O)Nc1nccs1", "note": "(stereo unspecified)", "activation": "-0.21%"}
